# Bioassay records: PubChem BioAssay, The Scripps Research Institute Molecular Screening Center
# Sampled rows, rich in hits. Any-hit rate of the full collection: about 2.8%.
# PAFAH1B3 inh: blocks human PAF acetylhydrolase 1B catalytic subunit 3 | hit rate 0.28% among 340,000 | Q15102 | inhibition, % at 3.39 µM | recombinant PAFAH1B3, FP-rhodamine probe, fluorescence polarization;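 active = inhibition above the screen-wide average of all tested compounds plus 3 SD, cut at about 25% in these data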;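 also: 0% = enzyme with DMSO only and 100% = wells lacking PAFAH1B3 protein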
# Target sequence (Q15102 whole entry, looked up): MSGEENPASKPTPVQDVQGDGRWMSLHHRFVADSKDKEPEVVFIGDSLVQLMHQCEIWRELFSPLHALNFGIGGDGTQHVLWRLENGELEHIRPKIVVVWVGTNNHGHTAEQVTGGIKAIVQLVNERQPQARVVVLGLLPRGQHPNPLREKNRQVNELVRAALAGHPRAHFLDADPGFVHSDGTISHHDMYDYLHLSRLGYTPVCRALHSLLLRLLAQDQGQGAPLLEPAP
# PAFAH1B2 inh: blocks human PAF acetylhydrolase 1b catalytic subunit 2. P68402. recombinant PAFAH1B2, FP-rhodamine activity probe, fluorescence polarization. inhibition, % at 3.39 µM. hit rate 1.2% among 340,000;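 active = inhibition above the mean of all tested compounds plus 3 SD, cut at about 24% in these data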;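 also: 0% = enzyme with DMSO and 100% = wells lacking PAFAH1B2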
# PME-1 primary: PME-1 (human) inhibition. recombinant PME-1, FP-Rh probe fluorescence polarization. AID 2130. hit rate 0.53% among 320,000. inhibition, % at 5.9 µM;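 active = inhibition above the campaign mean of all compounds plus 3 SD, cut at about 26% in these data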;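 also: competitive labeling of PME-1 active site by serine hydrolase directed probe; 0% = PME-1 with DMSO and 100% = wells lacking PME-1 enzyme; inhibitors block probe labeling so polarization falls and inhibition rises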
# Fam108B inh: counter-screen for RBBP9 inhibitors: inhibitors of mouse Fam108B; recombinant Fam108B, FP-Rh probe fluorescence polarization; inhibition, % at 9.51 µM; hit rate 0.33% among 300,000; AID 1947;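 active = inhibition above the screen mean inhibition plus 3 SD, computed separately per campaign, cut at about 18% in these data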;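 also: inhibitors lower polarization as less probe binds the enzyme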
# pPAFAH FP inh: inhibitors of human plasma PAF acetylhydrolase (pPAFAH); inhibition, % at 3.39 µM; recombinant pPAFAH, FP-rhodamine probe fluorescence polarization; AID 463082; Q13093; hit rate 1.5% among 330,000;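 active = inhibition above the mean inhibition across the screen plus 3 SD, cut at about 25% in these data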;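 also: inhibitors block binding of the rhodamine activity-based probe so polarization drops; 0% = enzyme with DMSO and 100% = wells lacking pPAFAH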
# Target sequence (Q13093 whole entry, looked up): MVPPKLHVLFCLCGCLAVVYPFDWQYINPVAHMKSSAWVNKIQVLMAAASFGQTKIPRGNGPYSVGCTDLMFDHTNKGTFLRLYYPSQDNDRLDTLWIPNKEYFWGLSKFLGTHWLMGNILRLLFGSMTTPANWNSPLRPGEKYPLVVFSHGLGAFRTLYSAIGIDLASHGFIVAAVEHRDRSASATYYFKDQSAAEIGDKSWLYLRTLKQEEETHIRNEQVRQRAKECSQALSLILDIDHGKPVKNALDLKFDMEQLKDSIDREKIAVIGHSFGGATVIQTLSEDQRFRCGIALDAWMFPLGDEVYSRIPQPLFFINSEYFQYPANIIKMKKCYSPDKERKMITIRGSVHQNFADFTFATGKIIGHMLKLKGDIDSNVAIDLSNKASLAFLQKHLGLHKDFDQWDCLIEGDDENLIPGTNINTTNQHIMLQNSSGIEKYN
# PAFAH2 FP inh: PAFAH2 (human) inhibition. recombinant PAFAH2, FP-rhodamine activity probe, fluorescence polarization. hit rate 0.99% among 340,000. Q99487. AID 492956. inhibition, % at 3.39 µM;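 active = inhibition above the mean over all tested compounds plus 3 SD, cut at about 30% in these data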;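 also: inhibitors block probe labeling of enzyme so polarization drops; 0% = enzyme with DMSO and 100% = wells lacking PAFAH2 protein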
# * hit, by the source's call; / = no result given.
SMILES,PAFAH1B3 inh,PAFAH1B2 inh,PME-1 primary,Fam108B inh,pPAFAH FP inh,PAFAH2 FP inh
CC(=O)C[C@H](O)CC(=O)[C@H]1OC(=O)CCCCCc2ccccc21,3.9,3.5,/,/,-1.0,13.5
O=C(COC(=O)CNC(=O)c1ccccc1)NCCNC(=O)COC(=O)CNC(=O)c1ccccc1,0.7,5.0,-3.3,/,2.3,1.9
CC(=O)N1CCN(c2ccc(NC(=O)c3cc4ccccc4o3)cc2)CC1,1.4,3.2,-4.5,1.4,26.0*,-4.0
COc1cc(/C=C/C(=O)O)ccc1OS(=O)(=O)c1c(C)c(C)cc(C)c1C,-3.8,25.8*,0.1,/,6.7,7.7
C[C@@H]1CN(S(=O)C(C)(C)C)[C@@H](CCO)/C1=C\c1ccccc1 (some centres undefined),9.1,0.5,/,/,/,5.4
COc1ccc(/C=N/N2C(C)CCCC2C)cc1O (centres undefined),3.8,2.6,3.8,-4.5,-1.6,-3.9
O=C(O)CNC(=O)C12CC3CC(CC(Cl)(C3)C1)C2,6.7,32.8*,0.3,2.6,2.2,0.4
Cc1cc(C)c(C#N)c(SCCS(=O)(=O)c2ccc(Cl)cc2)n1,-3.6,29.2*,13.1,0.2,3.5,1.1
COc1ccc(-n2nc(C(=O)NCC(=O)NCCCN3CC(C)CC(C)C3)c3ccccc3c2=O)cc1Cl (centres undefined),12.3,-2.2,-0.4,5.5,5.8,-2.8
CCc1ccc(S(=O)(=O)NCc2csc(-c3ccccc3)n2)s1,1.4,11.5,-5.3,-2.8,8.0,1.9
O=C(C(=O)N(Cc1ccccc1)Cc1ccccc1)c1c(-c2ccccc2)[nH]c2ccccc12,-26.5,-15.9,/,/,/,-27.4
COc1cccc(CN(C)C(=O)COc2ccc(C(=O)c3ccc(Cl)cc3)cc2)c1OC,-2.1,2.4,5.1,-2.4,28.2*,4.7
CC1CCN(S(=O)(=O)c2ccc3c(c2)CCN3C(=O)CCC(=O)O)CC1,10.7,26.4*,0.9,0.5,2.3,0.9
Cc1ccc(OCc2ccc(C(=O)Nc3ccc(S(N)(=O)=O)cc3)o2)cc1,2.5,1.7,-4.5,0.4,1.6,4.7
O=C(/C=C/c1ccc(O)c([N+](=O)[O-])c1)c1ccc2ccccc2c1,11.8,28.8*,12.4,11.7,31.6*,44.0*
Cc1cccc(NC(=O)c2cccc(NS(=O)(=O)c3ccc(Cl)cc3)c2)c1,-4.6,13.6,-10.4,2.2,2.4,-1.9
COc1ccccc1CNC(=O)COC(=O)Cc1ccc(Cl)cc1,7.5,2.0,2.6,2.5,26.6*,1.0
Cn1c(=O)c2c(nc(CN3CCN(C(c4ccccc4)c4ccccc4)CC3)n2CCCO)n(C)c1=O,2.1,2.4,29.9*,-3.5,4.8,-3.9
CCn1nc(NS(=O)(=O)c2ccc([N+](=O)[O-])cc2)c2cc3cccc(C)c3nc21,8.4,6.7,8.2,9.5,27.7*,14.2
CC1(OC(=O)c2ccc(Cl)nc2)C(=O)C=C2C=C(C3CC3)OC=C2C1=O (centres undefined),/,/,25.2,19.6*,43.9*,/
CC(=O)Nc1ccc(NC(=O)CCc2c(C)noc2C)cc1,14.0,3.6,/,/,/,2.7
Cc1ccc(NC(=O)Cc2nc(CCl)cs2)cc1,-2.6,5.1,0.8,-0.9,31.5*,22.6
COc1cccc(CNC(=O)COC(=O)C23CC4CC(CC(Cl)(C4)C2)C3)c1,-0.2,28.3*,/,/,5.3,-0.5
N#C/C(=C\c1ccc(O)c([N+](=O)[O-])c1)c1nc2ccccc2s1,31.1*,30.3*,/,/,/,44.4*
NC(=O)CN(c1ccccc1)C1SC(=O)N(Cc2ccccc2)C1=O (centres undefined),-7.5,12.7,4.9,0.1,1.1,0.0
SMILES,PAFAH1B3 inh,PAFAH1B2 inh,PME-1 primary,Fam108B inh,pPAFAH FP inh,PAFAH2 FP inh
CC1CCN(CCCN2C(=O)C3C(C(=O)Nc4ccc(Cl)cc4)C4C=CC3(O4)C2C(=O)NC2CCCCC2)CC1 (centres undefined),3.7,5.5,2.2,-3.4,1.8,-7.5
Cc1cc(C)cc(NC(=O)CS(=O)(=O)c2cccc3nsnc23)c1,4.2,6.7,1.0,1.5,0.4,-14.2
COCCNC(=O)C(OC(=O)c1ccco1)c1ccc(OC)cc1 (centres undefined),7.3,5.5,/,/,/,-3.1
CCCCc1ccc(S(=O)(=O)NCCCN2CCCC2=O)cc1,4.1,7.6,8.6,3.2,27.9*,4.0
Oc1c(Cl)cc(Cl)cc1Sc1cc(Cl)cc(Cl)c1O,/,/,41.6*,44.1*,76.8*,/
c1ccc2nc(-c3ccc4c(c3)OCO4)ccc2c1,5.9,6.5,-3.1,-3.1,0.4,5.0
COc1ccc(C2C(C(=O)c3ccco3)=C(O)C(=O)N2CCCn2ccnc2)c(OC)c1 (centres undefined),1.9,-6.2,-4.9,-2.2,1.8,-5.4
CC1(C)CC=CC(COC(=O)c2ccccc2C(=O)O)C1 (centres undefined),7.0,29.4*,/,/,/,23.3
COc1cc(/C=N/NS(=O)(=O)c2ccc(C(C)(C)C)cc2)cc([N+](=O)[O-])c1O,14.9,32.7*,3.0,1.6,1.9,16.5
OCCSc1nnc(Nc2ccccc2)s1,-1.2,0.6,-3.8,0.7,25.0*,-7.0
C=C(C)CN(CC)c1nc(N)c2c(N)nc3c(c2c1C#N)CC(=O)N3C12CC3CC(CC(C3)C1)C2,10.6,4.6,6.9,2.3,15.6,12.9
O=S(=O)(NC(CO)Cc1ccccc1)c1ccc(Br)cc1F (centres undefined),2.9,29.1*,/,/,/,0.7
COc1ccc(Cl)cc1NS(=O)(=O)c1cccc(C(=O)NCC2(N(C)C)CCCCC2)c1,-4.9,1.0,/,/,/,2.9
C=CC[C@@H](CC(=O)NCCO)C(=O)N[C@@H](C)COC(=O)[C@@H](CC=C)Cc1ccc(F)cc1,9.9,8.8,/,/,1.4,10.0
CCOC(=O)Cc1csc(NC(=O)c2sc3nc4ccc(C)cc4cc3c2N)n1,11.8,-2.3,58.0*,9.2,8.8,-5.0
NC1=C(Cl)C(=O)c2ccccc2C1=O,20.5,8.3,/,/,/,2.7
CC(C)(C)c1cc(=O)[nH]c(SCc2ccccc2)n1,1.4,21.1,2.0,-1.5,30.8*,14.3
Cc1ccc(C2C(C#N)=C(N)Oc3cc(N)ccc32)cc1 (centres undefined),-1.8,5.4,-12.6,-8.3,26.7*,-1.4
COc1ccc(/C(C)=N/Nc2cccc(C(=O)O)c2)cc1OC,-7.6,3.2,3.2,2.1,4.7,2.6
